Results taken from PubChem BioAssay AID588413 (Sanford-Burnham Center for Chemical Genomics, 2011).
The campaign covered roughly 340,000 compounds. About 2,500 (0.74%) were called active. Many of the other results were omitted from the sample, so actives are more common in it than they were. Unmarked numbers belong to inactive results.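 How the source made its calls: active means inhibition above about 55% (limit read from the data); inactive means the rest.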

Experiment: blockers of Gli reporter signaling – luciferase luminescence, Sufu-KO-LIGHT cells, uHTS, primary screen (AID 588413);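 further: 0% = DMSO-treated cells and 100% = wells with medium but no cells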
Conditions: Sufu-KO-LIGHT fibroblasts, at 5 µM, stronger effect = higher value

Row | Structure (SMILES) | inhibition
1 | COCCCN(C(=O)CSCc1ccc(C)cc1)c1c(N)n(Cc2ccccc2)c(=O)[nH]c1=O | -6.23%
2 | CC[n+]1cc(C)ccc1/C=C/c1ccc(N(C)C)cc1 | 81.8% (active)
3 | C=CC[C@H](CC(=O)OC(C)(C)C)C(=O)OC[C@H]1CCCN1C(=O)[C@H](CC=C)CC(=O)N(CCO)Cc1ccccc1 | 7.8%
4 | CSc1ncccc1C(=O)Nc1ccc2c(c1)OCO2 | -2.99%
5 | COc1cccc(NC(=S)NC(=O)c2c(Cl)c(C)nn2C)c1 | -24.8%
6 | Cn1ccsc1=NC(=O)c1cc(S(=O)(=O)N2CCOCC2)ccc1Cl | -4.66%
7 | O=C(Cn1cc(C(=O)C2CC2)c2ccccc21)Nc1ccccc1Cl | 60.8% (active)
8 | CCC(NC(=O)C1CCCC1)c1ccc(C)cc1 (stereo not drawn) | -10.2%
9 | COc1cccc(/C=N/NC(=O)CNC(=O)c2ccc(S(=O)(=O)N3CCOCC3)cc2)c1OC | 3.3%
10 | O=C(Nc1ccnn1C1CCN(Cc2cccc(OCCO)c2)CC1)C1CCCC1 | 10.8%
11 | C/C(CC(=O)N1CCN(C=O)CC1)=N\NC(=O)c1ccc(Br)cc1 | 3.23%
12 | COCCN(Cc1ccccc1)C(=O)Cc1ccc(S(=O)(=O)N2CCOCC2)s1 | 4.55%
13 | O=C(CSc1cccc2cccnc12)N/N=C/c1cccnc1 | 71% (active)
14 | CCOC(=O)c1cnc(Nc2nc3ccccc3o2)nc1CSC(=S)N1CCCCC1 | 57.2% (active)
15 | Cc1ccc(-c2ccc(=O)n(CC(=O)NCCCN3CCCCC3)n2)cc1 | 5.01%
16 | Cc1ccc2nc(SCC(=O)NC3CCCC3)[nH]c2c1 | 19.8%
17 | O=C1NNC(c2ccccc2)=N/C1=C\c1ccc(Cl)cc1 | 5.34%
18 | Cc1cc(C)c(NC(=O)CSc2nc3ccncc3[nH]2)c(C)c1 | -7.29%
19 | CCOc1cccc(/C=N/N2C(=O)CSC2=S)c1O | -1.42%
20 | CC1OC2C(OC1C)N(S(C)(=O)=O)CCN2S(C)(=O)=O (stereo not drawn) | -7.55%

Row | Structure (SMILES) | inhibition
21 | COc1ccc(C(=O)NCC(=O)N/N=C/c2cccnc2)cc1 | -0.02%
22 | O=[N+]([O-])c1ccc(C=NN=Cc2ccc([N+](=O)[O-])cc2)cc1 | -0.85%
23 | CCC1CCCCN1C(=O)CSc1nc2c(c(=O)n1C)SC(C)C2 (stereo not drawn) | 1.3%
24 | CN1CCN(C(=O)/C(=C\c2ccc3c(c2)OCO3)NC(=O)c2cccs2)CC1 | -0.95%
25 | COc1ccc2nc(SCC(=O)Nc3c(C)cc(C)cc3C)[nH]c2c1 | 82.7% (active)
26 | COc1cccc2c1C(=O)c1c(O)c3c(c(O)c1C2=O)CC(O)(C(C)=NNC(=O)c1ccc(Cl)c(Cl)c1)CC3OC1CC(N)C(O)C(C)O1 (stereo not drawn) | 71.2% (active)
27 | C[C@@H]1NS(=O)(=O)c2cc(Cl)ccc2O[C@@H]1c1ccccc1 | -5.11%
28 | CCOc1ccc(C(=O)Nc2nccs2)cc1[N+](=O)[O-] | -24.3%
29 | Cc1ccccc1C1=N/C(=C/c2cccnc2)C(=O)O1 | -7.01%
30 | COC(=O)Cc1nc2c(N)nc(N)nc2[nH]c1=O | 5.09%
31 | COc1ccc(OC)c(C2C3=C(N=c4s/c(=C\c5cccc(O)c5)c(=O)n42)c2ccccc2CC3)c1 (stereo not drawn) | -4.15%
32 | Cc1nn(C)c(Cl)c1CN1CCC(n2nccc2NC(=O)C2CCCC2)CC1 | 61.7% (active)
33 | Cc1ccccc1NC(=O)NC1(C(=O)N2CCCC2)CCCCC1 | 44.2%
34 | Oc1ccc2ccccc2c1N=Nc1nccs1 | 75.4% (active)
35 | CCCc1nnc(SCC(=O)Nc2ccc(C(=O)OCC)cc2)o1 | -7.14%
36 | CNC(=S)NNC(=O)c1cccn(Cc2ccccc2)c1=O | 13.9%
37 | Cc1ccc(-n2c(O)c(C=Nc3ccc(S(=O)(=O)Nc4ncccn4)cc3)c3ccccc3c2=O)cc1C | -0.18%
38 | Cc1ccc(S(=O)(=O)NC(C)C(=O)Nc2ccccc2C(=O)N2CCCC2)cc1 (stereo not drawn) | 95% (active)
39 | Cc1ccc(-n2c(SCC(=O)N/N=C/C=C/c3ccccc3[N+](=O)[O-])nc3ccccc3c2=O)cc1 | 14.2%
40 | COCCn1c(CN(Cc2ccccc2)Cc2ccccc2)nc2c1c(=O)n(C)c(=O)n2C | 9.35%

Row | Structure (SMILES) | inhibition
41 | CC(C)(C)c1ccc(C(=O)NCc2ccco2)cc1 | -4.01%
42 | CCCCn1nc(C(=O)OCC(=O)Nc2sccc2C(N)=O)c2ccccc2c1=O | -33%
43 | O=C(CN1CCCCC1)NC(=O)Nc1ccccc1F | -7.73%
44 | COc1ccc(CC(=O)NC(C)c2ccc(Cl)c(Cl)c2)cc1S(=O)(=O)N1CCOCC1 (stereo not drawn) | -4.33%
45 | COc1cccc(Oc2ccc(N)cc2)c1 | -23.1%
46 | CCCCCCCCn1c2c(c(=N)c3c1CCC3)CCCC2 | 89.4% (active)
47 | CN(/N=C/c1ccccc1)C(=S)c1ccccc1 | 2.13%
48 | C/C(=N\NC(=O)Cc1ccc(Cl)cc1)c1ccccn1 | 88% (active)
49 | CCc1cc2cc(OC)ccc2nc1SCC(=O)Nc1cc(OC)c(OC)cc1C(=O)O | -8.77%
50 | NC(=O)NC(CC(=O)NNC(=O)c1ccccn1)c1ccc(Cl)cc1 (stereo not drawn) | 5.55%
51 | CCOC(=O)N(Cc1ccccc1)C1CC1 | 0.91%
52 | COc1ccc(C(=O)NC2CCCc3c2cnn3-c2cccc(C)c2C)c(OC)n1 (stereo not drawn) | 57% (active)
53 | O=C1Nc2ccc(Br)cc2/C1=N/N=C/C1=C(N2CCOCC2)C(=C\c2ccccc2)/CC1 | 20.5%
54 | O=c1ccc2c(-c3ccccc3S(=O)(=O)O)c3ccc(O)c(O)c3oc-2c1O | 9.16%
55 | Clc1cc(-c2ccc(/C=N/n3cnnc3)o2)ccc1Br | 3.67%
56 | CNCC(O)c1ccc(O)c(O)c1 (stereo not drawn) | -2.95%
57 | CC(CN1CCC(n2nccc2NC(=O)C2CCCC2)CC1)c1ccccc1 (stereo not drawn) | 8.83%
58 | CCN(CC)S(=O)(=O)c1ccc(N(C)Cc2ccc(C(F)(F)F)cc2)nc1 | 17.7%
